PubChem BioAssay (NCI)
About 83,000 compounds went through this panel and 20% of them were active in at least one assay; those are over-represented in the sample as a whole.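 Testing used 96-well plates and a 48-hour single-concentration exposure. Example: -40 means 40% of the starting cells died.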 A number with no mark means an inactive call. Calls of active or inactive are those of the source. Rule for the calls: active = growth percent below 10; inactive = the rest.

Legend:
Assay in all cases: NCI-60 one-dose screen, 48 h (100 = growth as untreated, 0 = no growth, -100 = all killed)
Details in all cases: 10 µM
[1] = system: K-562 leukemia
[2] = system: MALME-3M melanoma
[3] = system: MDA-MB-231 breast
[4] = system: RXF 393 renal
[5] = system: SF-268 CNS
[6] = system: SF-295 CNS
[7] = system: SF-539 CNS
[8] = system: UACC-257 melanoma
[9] = system: M14 melanoma
[10] = system: HCT-15 colon
[11] = system: HT29 colon
[12] = system: SNB-75 CNS
[13] = system: SNB-19 CNS
[14] = system: U251 CNS
[15] = system: PC-3 prostate
[16] = system: SK-MEL-5 melanoma
[17] = system: UACC-62 melanoma
[18] = system: LOX IMVI melanoma
[19] = system: SK-MEL-2 melanoma
[20] = system: SK-MEL-28 melanoma

SMILES | growth [1] | growth [2] | growth [3] | growth [4] | growth [5] | growth [6] | growth [7] | growth [8] | growth [9] | growth [10] | growth [11] | growth [12] | growth [13] [%] | growth [14] | growth [15] | growth [16] | growth [17] | growth [18] | growth [19] | growth [20]
O=C(CCCCCCC(=O)Nc1cccnc1)NO | 5.89% (active) | -23.1% (active) | 66.4% | 17.6% | 41.5% | 73.6% | 50% | 78.4% | 29.6% | 93.1% | 13.2% | -13.5% (active) | 68.1 | 42.2% | 26.3% | 15.3% | 25.3% | 62.4% | 28.8% | 
C[C@]12CC[C@@H]3c4ccc(O)cc4C[C@@H](O)[C@H]3[C@@H]1CC[C@@H]2O | 105% | 102% | 107% | 110% | 109% | 112% | 96.5% | 88.6% | 105% | 102% | 102% | 87.8% | 108 | 96.1% | 90.2% | 96% | 97.1% | 97.3% | 110% | 117%
N#CC1=C(Nc2ccccc2Cl)SC(c2ccccc2O)NC1=O (configuration not stated) | 102% | 116% | 113% | 121% | 112% | 113% | 99.6% | 37.1% | 109% | 119% | 112% | 103% | 111 | 104% | 96.7% | 103% | 103% | 97.5% | 114% | 109%
COc1ccc2c(c1OC)O/C(=C\c1ncc([N+](=O)[O-])n1C)C2=O | 28.8% | -68.9% (active) | -20.7% (active) | -65.7% (active) | -5.54% (active) | 55.3% | 63.5% | -55.8% (active) | -59.1% (active) | 1.65% (active) | -20.8% (active) | 76.6% | 66.2 | 55.2% | 60.2% | -66.5% (active) | 0.211% (active) | 0.891% (active) | -58.9% (active) | -38% (active)
O=[N+]([O-])c1ccc(Oc2cc(Cl)c(Cl)cc2Cl)c(C(F)(F)F)c1 | 93.8% | 107% | 96.4% | 96.4% | 101% | 91.7% | 95.3% | 100% | 101% | 92.2% | 105% | 89.4% | 111 | 97.9% | 92.1% | 96% | 97% | 99.2% | 94.3% | 101%
N=C(N)c1ccc(-c2ccc(-c3ccccc3)o2)nc1 | 30.2% | 91.9% | 50.2% | 106% | 91.2% | 81% | 92% | 94.6% | 97.9% | 81.1% | 19.3% | 38.5% | 82.7 | 83.6% | 71.7% | 86.1% | 103% | 83.4% | 109% | 96.2%
N=C(N)c1ccc(-c2ccc(-c3ccco3)o2)cc1 | 7.46% (active) | 53% | 52.4% | 62.5% | 74.4% | 61.4% | 83.1% | 64.2% | 74% | 31.2% | 5.15% (active) | 22.2% | 68.4 | 53.5% | 59.8% | 76% | 95.9% | 56.9% | 108% | 75.1%
O=C1/C(=C/c2ccc(Cl)cc2)SC(=Nc2ccc(Cl)cc2)N1Cc1nc2ccccc2[nH]1 | 58.2% | 48.9% | 59.2% | 91.5% | 74.4% | 68.2% | 101% | 87.2% | 92.4% | 64.1% | 97% | 27.1% | 75 | 76.2% | 41.6% | 81.3% | 64.6% | 78% | 88.4% | 92.6%
COc1ccc(N=C2C(=Nc3ccc(OC)cc3)N(c3ccc(N(C)C)cc3)C(=S)N2c2ccc(OC)cc2)cc1 | 61.9% | 72.9% | 90.2% | 106% | 90.2% | 2.47% (active) | 54.2% | 76.1% | 65.3% | 74.4% | 84% | 8.69% (active) | 75.1 | 49.3% | 52.5% | 84.8% | 98.2% | 86.3% | 90.7% | 
CCC(=O)N1C/C(=C/c2ccc(OC)cc2)C(=O)/C(=C/c2ccc(OC)cc2)C1 | 1.72% (active) | -9.29% (active) | 19.4% | -66.7% (active) | 24% | -5.17% (active) | 54.7% | 43.4% | -16.5% (active) | 4.21% (active) | -35.5% (active) | 52.9% | 68.2 | 4.41% (active) | 16.2% | 15.7% | 27.3% | -58.7% (active) | 82.3% | 19.2%
CCCCCCCCCCCCCCCCCCOCC(COCCOCC[N+]1(CCCCCC(=O)[O-])CCCC1)Oc1ncccn1 (configuration not stated) | 19.8% | 82.9% | 51.9% | 28.3% | 32.6% | 26.9% | 36.8% | 45.5% | 30% | 56.3% | 22.7% | 6.6% (active) | 18.5 | 8.23% (active) | 0.371% (active) | 45.3% | 54.4% | 39.9% | 70.3% | 
COc1cc2cc3c(nc2cc1OC)CCN3Cc1ccc(NC(=O)Nc2cc(C(F)(F)F)cc(C(F)(F)F)c2)cc1 | 49.8% | 92.1% | 57.4% | 82.5% | 78.6% | 69.6% | 86.8% | 89% | 77.4% | 76.1% | 76.7% | 69.1% | 71.9 | 64.1% | 39.6% | 89.9% | 80.7% | 75.4% | 80.2% | 98.5%
O=C1/C(=C\c2ccc(F)cc2)CN(C(=O)c2ccccc2F)C/C1=C\c1ccc(F)cc1 | -0.921% (active) | -55.2% (active) | -38.7% (active) | -83.2% (active) | 0.452% (active) | -30.7% (active) | 0.221% (active) | -28.2% (active) | -48.4% (active) | -16.3% (active) | -37% (active) | 52.9% | 33.4 | -63% (active) | -34.3% (active) | -58.6% (active) | -77.6% (active) | -80.8% (active) | 30.4% | -72.5% (active)
O=C(N/N=C/c1ccccc1O)C(O)(c1ccccc1)c1ccccc1 | 52.9% | 74% | 60.5% | 85.2% | 46.8% | -12.8% (active) | 60.6% | 68.6% | 57.4% | 32% | 49.7% | 68.8% | 66 | 45.9% | 55.5% | 62.1% | 51.9% | 25.7% | 107% | 69.7%
